Bioassay records (PubChem)
Mcl-1 Bim block = disrupts Bim peptide binding to human Mcl-1; inhibition, % at 10 µM; Bead-based flow cytometry, Bim peptide-Mcl-1 binding; 0.1% of 190,000 active; AID 1009; Q07820; in the data active = inhibition above about 40%;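 note: 0% = no compound tracer wells and 100% = peptide blocker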
BCLXL inh = blocks human Bcl-xL binding to Bim BH3 peptide. Q07817. GST-Bcl-xL / FITC-Bim BH3 peptide fluorescence polarization. 0.7% of 320,000 active. inhibition, % at 10.9 µM;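 active = inhibition above the mean of all tested compounds plus 3 SD, cutoff set per campaign, cut at about 30% in these data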;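 note: 0% = DMSO wells and 100% = unlabeled Bim-BH3 peptide competitor; inhibitors lower millipolarization by displacing the labeled peptide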
MCL1 BIM primary = inhibitors of human MCL1 binding to BIM-BH3 peptide; inhibition, % at 10.9 µM; 0.68% of 320,000 active; Q07820; GST-MCL1 / FITC-Bim-BH3 fluorescence polarization;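 active = inhibition above the mean inhibition of all tested compounds plus 3 SD, set per campaign, cut at about 40% in these data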;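 note: 0% = DMSO wells and 100% = unlabeled Bim-BH3 peptide control; higher means more loss of mP so more displacement of Bim peptide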
Mcl1 Noxa PPI = Mcl-1/Noxa interaction inhibition. inhibition, % at 21.7 µM. TR-FRET Mcl-1/Noxa peptide binding, 2 h. AID 1022. Q07820. 1.5% of 220,000 active;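 active = compounds that cut the protein-peptide binding signal by more than 50% relative to plate controls in a single-dose test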;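 note: His-tagged Mcl-1 with rhodamine Noxa BH3 peptide and terbium anti-His antibody; 0% = Mcl-1 plus Noxa peptide wells and 100% = peptide-only wells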
GLD-1 RNA inh = GLD-1-TGE RNA interaction inhibition (C. elegans); purified GLD-1 + fluorescein TGE RNA, fluorescence polarization; inhibition, % at 5.96 µM; 0.44% of 320,000 active; AID 2280;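 active = percent inhibition above a per-plate cutoff, the plate mean of test compounds plus 3 SD, cut at about 30% in these data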;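 note: 0% = DMSO wells with GLD-1 and probe and 100% = wells lacking GLD-1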
Target sequence (Q17339 whole entry, looked up): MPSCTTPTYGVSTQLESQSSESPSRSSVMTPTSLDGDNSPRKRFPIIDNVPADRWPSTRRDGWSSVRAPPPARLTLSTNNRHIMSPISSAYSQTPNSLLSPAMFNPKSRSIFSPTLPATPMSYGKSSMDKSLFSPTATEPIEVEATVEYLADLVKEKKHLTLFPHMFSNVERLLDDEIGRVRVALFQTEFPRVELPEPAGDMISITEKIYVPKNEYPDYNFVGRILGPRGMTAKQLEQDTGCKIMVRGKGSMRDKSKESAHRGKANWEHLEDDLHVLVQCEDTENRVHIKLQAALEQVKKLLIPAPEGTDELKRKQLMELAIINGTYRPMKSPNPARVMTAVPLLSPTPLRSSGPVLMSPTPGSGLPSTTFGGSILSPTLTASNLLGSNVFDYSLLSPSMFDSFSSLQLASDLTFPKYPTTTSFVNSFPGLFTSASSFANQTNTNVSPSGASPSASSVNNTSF
Mcl1 Bid PPI = Mcl-1/Bid interaction inhibition; Q07820; 0.97% of 220,000 active; TR-FRET Mcl-1/Bid-Dy647 peptide binding, 1536-well; inhibition, % at 21.7 µM;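 active = compounds that cut the binding signal by more than half at the single screening dose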;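 note: His-tagged Mcl-1 with europium anti-His antibody binding Bid BH3 peptide; 0% = Mcl-1 plus peptide wells and 100% = peptide-only wells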
An asterisk follows results filed as active; x = no result given; ! = not confirmed by another sample. This is a sample that favours compounds with a hit; in the whole collection about 2.3% have one here.

SMILES	Mcl-1 Bim block	BCLXL inh	MCL1 BIM primary	Mcl1 Noxa PPI	GLD-1 RNA inh	Mcl1 Bid PPI
Cc1nc(S(=O)(=O)N(C)c2ccccc2)c(C#N)c(C)c1Cl	-3	31*	-10	2	0	1
CCOc1cccc(OCCCCn2ccnc2)c1	-2	9	7	36	8	58*
CCOC(=O)C1(Cc2cccc(OC)c2)CCN(Cc2cccc(OC)c2OC)CC1	78*	-4	5	5	8	-25
CC(=O)c1c(C)[nH]c(C(=O)OCC(=O)c2ccc3c(c2)NC(=O)CO3)c1C	x	x	x	x	0	x
CCCCc1ccc(-c2csc(/C(C#N)=C\c3ccc(C)o3)n2)cc1	-2	-5	-4	-12	-3	-9
O=C(Nc1ccnn1C1CCN(Cc2cc(Cl)ccc2O)CC1)C1CC1	x	4	7	x	-3	x
CCOC(=O)c1c(CSc2ccc(C)cc2)n(C)c2cc(Br)c(O)c(CN(C)C)c12	2	9	3	86*	1	27
O=C(NCCN1CCN(c2ccccc2)CC1)c1ccc2c(c1)[nH]c(=S)n1c3ccccc3nc21	-2	1	-5	51*	2	9
CC(=O)Nc1ccc2nc(NC(=O)c3cccs3)sc2c1	x	8	7	14	-7	-47
N=c1n(Cc2ccccc2)c2ccccc2n1CC(O)COc1ccccc1 (centres undefined)	1	2	-2	19	-4	64*
COc1cc(/C=C2\C(=O)NN(c3ccccc3)C2=O)cc([N+](=O)[O-])c1O	1	17	25	51*	2	-14
N#Cc1ccsc1NC(=O)c1cccc([N+](=O)[O-])c1	0	7	10	54*	5	-29
COC(=O)[C@@]1(Cc2ccccc2)[C@H]2c3cc(C(=O)N4CCCC4)n(CCSCCO)c3C[C@H]2CN1C(=O)c1ccccc1	-2	7	1	101*	5	-13
Cc1ccc(-c2nnc3ccc(SC(C)C(=O)O)nn23)cc1 (centres undefined)	-2	1	0	78*	4	-8
Cc1cccc(Cn2c(C(C)O)nc3ccccc32)c1 (centres undefined)	-1	5	-6	-25	-3	-27
CCC1CCCCN1C(=O)CCNC(=O)Cn1cnc2ccccc2c1=O (centres undefined)	x	3	13	x	6	x
COc1ccc(N(CC(=O)NCCSCc2ccccc2Cl)S(C)(=O)=O)cc1Cl	x	1	-1	x	-8	x
CC(=O)c1ccc(-n2nnnc2SCC(=O)Nc2sc(C)c(C)c2C#N)cc1	-1	9	2	65*	-1	57*
O=C(c1ccco1)N1CCN(Cc2cc(=O)c(OCc3ccc(F)cc3)co2)CC1	x	8	2	x	6	x
O=C(O)c1cc([N+](=O)[O-])ccc1NCc1ccccn1	x	31*	23	x	16	x
Cc1ccc(C(=O)Nc2nnc(NC(=S)Nc3ccccc3)s2)cc1	-3	9	9	-27	10	-28
COC(=O)/C=C1/SC(=Nc2ccc(C)cc2C)NC1=O	0	5	3	21	4	98*
Cc1ccc2nc(-c3ccc(NC(=O)CSc4nc(N)cc(=O)[nH]4)cc3)sc2c1	x	-9	-14	32	-4	53*
CC(=O)c1c(O)c2ccccc2n(C)c1=O	0	4	-2	51*	-7	-21
O=C(Nc1nc2c(s1)CN(Cc1ccccc1)CC2)c1cccc(S(=O)(=O)N2CCc3ccccc32)c1	0	55*	61*	-26	29	-68
SMILES	Mcl-1 Bim block	BCLXL inh	MCL1 BIM primary	Mcl1 Noxa PPI	GLD-1 RNA inh	Mcl1 Bid PPI
OCCNCCCOc1ccc(Cl)cc1Br	-3	3	-1	-1	-1	1
O=C(N/N=C/C=C/c1ccc([N+](=O)[O-])cc1)c1cccs1	3	0	13	62*	-22	76*
Cc1nn(-c2ccc(Br)cc2)c(=O)c2ccccc12	x	31*	33	x	27	x
O=C(O)c1ccc(CSc2nnnn2-c2ccc(F)cc2)cc1	x	2	-8	x	-3	x
CC1(C)CC(=O)CC(=NCC(=O)O)C1	0	6	3	66*	2	-7
Cc1ccc(NC(=O)CCc2nc3ccccc3c(=O)[nH]2)cc1S(=O)(=O)N1CCOCC1	x	-14	-12	x	2	x
CN1C2C=C3C(C#N)=C(N)C(C#N)(C#N)[C@@H](c4cccc(F)c4)[C@@H]3C1CC2 (some centres undefined)	0	31*	27	12	23	-14
Oc1ccc(C=NCCc2ccccc2)cc1	x	4	5	x	-8	x
NC(=O)COC(=O)c1cc(-c2ccco2)nc2ccccc12	x	25	25	61*	18	9
Cc1ccc(NC(=O)CC2S/C(=N/N=C/c3c[nH]c4ccccc34)NC2=O)cc1 (centres undefined)	25	-1	7	48	-4	57*
CCOC(=O)c1c(C)oc2c1c(C(c1ccncc1)N1CCOCC1)c(O)c1ccccc12 (centres undefined)	-1	23	13	98*	-2	82*
Cc1nn(-c2ccccc2C(=O)O)c(=O)c2ccccc12	-4	3	10	x	2	88*
CCN(CC)CC(=O)Nc1cc(N(C)C)nc2ccccc12	x	4	-2	48	-1	37
COc1cc(OC)c(OC)cc1CNC(=O)c1cc(S(=O)(=O)N2CCOCC2)ccc1F	x	-5	-8	x	6	x
O=C1/C(=C/c2cccnc2)SC(=S)N1c1ccccc1	-7	8	17	16	0	-6
O=C(Nc1c2ccccc2nc2ccccc12)C(Cl)(Cl)Cl	3	36*	35	43	19	53*
O=S(=O)(c1ccccc1F)N1CCN(Cc2nc3ccccc3[nH]2)CC1	-2	-1	-9	20	5	79*
CC(=O)Nc1sc(N/N=C/c2ccc(O)cc2)nc1-c1ccc(C)cc1	x	4	2	89*	-5	-85
Cc1[nH]n(-c2ncc(-c3ccccc3)s2)c(=O)c1C(c1ccc(Br)cc1)C(C#N)C#N (centres undefined)	-6	9	4	78*	10	28
CCCn1c(SCC(=O)N(CC)CC)nnc1-c1ccncc1	0	-1	0	-10	2	-38
Cc1cc([N+](=O)[O-])ccc1N1C(=O)c2ccc(C(=O)Nc3ccccc3C(=O)O)cc2C1=O	x	5	4	x	-2	x
Cc1ccc(-c2ccc(/C=N/N=C3/NC(=O)C(CC(=O)O)S3)o2)c([N+](=O)[O-])c1 (centres undefined)	1	12	22	29	10	-37
CC(C)Oc1ccc2c(=O)c(-c3ccccc3)coc2c1	-3	0	10	44	10	64*!
